POLB inh – inhibitors of human DNA polymerase beta | P06746 | Pol beta primer extension/strand displacement, fluorescence kinetic | Potency, µM (series often up to 114 µM), for the others: at the top dose activity change, negative = inhibition, most hits filed as inhibitors | 340,000 tested, 1.3% active; note: potency is the fitted concentration of half-maximal effect; % is set by controls: 0 for no effect and ±100 for the full control effect
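Preincubation: enzyme (10 nM) with compound, 15 min, RT. Reaction: substrate added to 50 nM final. Reads: 0 and 10 min. Analysis: normalized, Hill fit.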
PI5P4Ka inh – inhibitors of human PI5P4K alpha | PI5P4Kalpha enzyme, ADP-Glo luminescence, 60 min; active compounds read low | max response, % | 330,000 tested, 1.2% active | AID 652105; active = max response of -50% or lower; inconclusive = between -30% and -50%; inactive = -30% or higher; note: value at the top dose of about 77 µM; % is set by controls: 0 for no effect and ±100 for the full control effect
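Controls without substrate or without enzyme flank wells where PI5P4Kalpha converts substrate using 5 microM ATP (final). Incubation lasts 60 minutes at room temperature; ADP formed is read by ADP-Glo luminescence.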
POLH inh – inhibitors of human DNA polymerase eta; Q9Y253; recombinant Pol eta, fluorescent DNA replication assay; Potency, µM (titrated, usually from 114 µM), for the others: top-dose activity change, negative = inhibition, hits mostly inhibitors; 390,000 tested, 1.2% active; note: potency is the fitted concentration of half-maximal effect; % is set by controls: 0 for no effect and ±100 for the full control effect
Target sequence (Q9Y253 whole entry, looked up): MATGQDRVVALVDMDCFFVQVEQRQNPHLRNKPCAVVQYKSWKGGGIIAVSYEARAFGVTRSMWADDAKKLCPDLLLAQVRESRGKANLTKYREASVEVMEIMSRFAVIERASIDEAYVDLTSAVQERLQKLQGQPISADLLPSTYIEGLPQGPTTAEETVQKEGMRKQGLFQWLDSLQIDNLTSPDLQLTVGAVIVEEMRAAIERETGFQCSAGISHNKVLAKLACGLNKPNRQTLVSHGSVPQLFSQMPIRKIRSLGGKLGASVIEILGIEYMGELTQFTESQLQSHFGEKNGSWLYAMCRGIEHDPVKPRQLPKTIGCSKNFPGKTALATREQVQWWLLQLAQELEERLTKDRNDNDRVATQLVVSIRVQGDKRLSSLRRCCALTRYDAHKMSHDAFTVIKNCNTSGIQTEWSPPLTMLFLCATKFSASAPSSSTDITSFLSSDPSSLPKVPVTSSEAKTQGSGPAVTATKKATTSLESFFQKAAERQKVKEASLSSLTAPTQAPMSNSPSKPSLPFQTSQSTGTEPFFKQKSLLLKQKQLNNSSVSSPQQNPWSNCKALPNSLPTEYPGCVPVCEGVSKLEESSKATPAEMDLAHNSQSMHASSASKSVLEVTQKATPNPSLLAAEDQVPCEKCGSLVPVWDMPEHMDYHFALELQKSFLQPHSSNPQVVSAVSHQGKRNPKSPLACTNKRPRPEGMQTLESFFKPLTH
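Fluorescent replication assay: 50 nM final substrate added after a 15 min room-temperature compound preincubation with 10 nM enzyme. Signal taken at 0 min and again at 10 min.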
Pol iota inh – blocks human DNA polymerase iota activity; Q9UNA4; Pol iota fluorescent replication assay, 10 min; Potency, µM (top dose mostly 115 µM), without a hit: at the highest dose activity, negative = inhibition, hits mostly inhibitors; 390,000 tested, 1% active; AID 588590; note: potency is the fitted concentration of half-maximal effect
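Fluorescent replication assay read twice, at 0 min and 10 min after adding 50 nM (final) substrate. Enzyme (10 nM) and compounds were first incubated 15 min at room temperature; enzyme-free buffer wells were negative controls.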
12-LOX inh – inhibitors of human 12S-lipoxygenase ALOX12; P18054; purified 12hLO, xylenol orange hydroperoxide absorbance; Potency, µM (titrated, usually from 108 µM), for inactives: at the top dose activity change, negative = inhibition, most hits filed as inhibitors; 580,000 tested, 1.1% active; note: potency is the fitted concentration of half-maximal effect; % is set by controls: 0 for no effect and ±100 for the full control effect
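Purified human 12hLO (150 nM final) in 25 mM Hepes, 0.01% Triton X-100, pH 7.0 was preincubated 15 min at room temperature with compound. Then 40 uM arachidonic acid was added, 30 min. Hydroperoxide was read by Fe-XO absorbance ratio 573/405 nm.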
Pol kappa inh – inhibitors of human DNA polymerase kappa; Q9UBT6; purified Pol kappa, fluorescent DNA synthesis assay, 10 min; Potency, µM (titrated, usually from 107 µM), for inactives: top-dose activity, negative = inhibition, most hits filed as inhibitors; 400,000 tested, 0.53% active; note: potency is the fitted concentration of half-maximal effect; % is set by controls: 0 for no effect and ±100 for the full control effect
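Activity was followed as the change in fluorescence between reads at 0 and 10 min after starting the reaction with 50 nM substrate. Beforehand, 10 nM polymerase had been preincubated with compound for 15 min at room temperature.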
* hit, by the source's call; ? = inconclusive; / = no result given; [ ] = dose if it differs, or a comment. Sampled rows, rich in hits. Any-hit rate of the full collection: about 2.9%. Unless noted, calls come from the whole dose curve; as a rule, active = well fitted inhibition curve with a large enough effect; inconclusive = small, poorly fitted or top-dose-only effect, or another doubt; inactive = no such curve, though single readings can be large or run the other way.

SMILES	POLB inh	PI5P4Ka inh	POLH inh	Pol iota inh	12-LOX inh	Pol kappa inh
Cc1c2c(nc3ccccc13)CCSC2	/	/	/	/	4.47µM*	/
COc1ccc(C2=C(C)C(N3CCC(C(=O)Nc4ccccc4F)CC3)=NS2(=O)=O)cc1	22.4µM*	/	/	?	?	-33.1%
CCOc1ccc(NC(=O)COC(=O)c2nn(C)c(=O)c3ccccc23)cc1	/	/	/	/	2.9%	/
COc1ccc(C(CC(=O)c2ccc3c(c2)OCO3)C(=O)O)cc1OC (configuration not stated)	/	-3.1	-4.5%	/	-12.8%	/
O=C(COc1ccc(-n2cnnn2)cc1)Nc1cccc(Cl)c1Cl	50.1µM*	?	-6.2%	?	-16.9%	-32.4%
COc1ccccc1C(c1c(O)nc(SC)[nH]c1=O)c1c(O)nc(SC)[nH]c1=O	/	-51.3*	-14.9%	8.7%	-14.9%	-8.7%
CCn1cc(C(CC(=O)N2CCC(C)CC2)c2cccc(Cl)c2)c2ccccc21 (configuration not stated)	/	/	/	/	27.9%	/
O=C(CN1CCCCCCC1)N/N=C/c1ccc([N+](=O)[O-])o1	?	0.3	?	44.7µM*	?	?
CCC(=O)c1cc(Br)c(OC)cc1OC	/	/	/	/	-4.3%	/
Cc1ccc(S(=O)(=O)SC/C=C/CSS(=O)(=O)c2ccc(C)cc2)cc1	/	-85.0*	-1.6%	5.6%	0.708µM*	-2.8%
COc1ccccc1CNC(=O)c1cnccn1	39.8µM*	/	70.8µM*	?	-0.4%	?
Cc1ccc(S(=O)(=O)N2CCN(C(=O)Cc3ccc(-c4ccccc4)cc3)CC2)cc1	/	/	/	/	-10.2%	/
COCCC(=O)N1Cc2ccccc2OC2(CCN(C(C)C)CC2)C1	/	/	/	/	52.9%	/
O=C(N/N=C/c1ccc(OC(=O)c2ccccc2)cc1)c1cccnc1	50.1µM*	-9.9	?	?	-6.4%	-33.3%
O=C(/C=C/c1ccco1)NCc1ccco1	10µM*	-7.8	?	?	0.0%	-34.6%
Cc1sc2nc(SCc3ccc(C(=O)O)cc3)n(Cc3ccco3)c(=O)c2c1C	?	-0.2	79.4µM*	?	2.6%	-5.2%
CC(O)c1ccc(-c2ccc(CNCc3ccco3)o2)cc1 (configuration not stated)	/	/	/	/	-2.7%	/
CCSc1nnc2n(C)c(=O)c3c(n12)-c1ccccc1CC31CCCCC1	/	/	/	/	0.7%	/
Fc1cccc(/C=N/Nc2ccc(Cl)nn2)c1	3.9%	7.7	4.8%	18.2%	0.0%	-8.7%
COc1ccc(NC(=O)COC(=O)c2cc3ccccc3cc2O)cc1Cl	/	/	/	/	14.5%	/
CC(C)n1c(-c2ccc(C(C)(C)C)cc2)n[nH]c1=S	7.5%	/	-17.5%	-0.7%	15.8µM*	-5.4%
Cc1cc(F)ccc1NC(=O)CCc1ncc(-c2ccccc2)o1	/	/	/	/	3.4%	/
N#Cc1ccc(/C=N/Nc2ccc(F)cc2)cc1	/	/	/	/	15.8µM*	/
Fc1cccc(/C=N/Nc2ccc(Cl)c(Cl)c2)c1	/	/	/	/	5.01µM*	/
CCOC(=O)c1c(/N=C/c2cccc([N+](=O)[O-])c2O)sc(C)c1C	14.8%	-68.6*	1.9%	?	?	-13.0%
CCOc1ccc(CN(CCOC)Cc2cc(=O)n3cc(C)ccc3n2)cc1	/	/	/	/	4.1%	/
CN(C)c1cccc(C(=O)NNc2c(Cl)cc(Cl)cc2Cl)c1	/	/	/	/	5.01µM*	/

Screens (PubChem BioAssay)
